Laboratory results reported in PubChem BioAssay (NCATS).
Several values for one entry are separate records, joined by “and”; a condition that tells them apart may be missing. Equal entries are not always repeated. Results filed as inconclusive are left out. A number with no mark means an inactive call. Calls come from the whole dose curve; as a rule, active = well fitted activation curve with a large enough effect; inconclusive = small, poorly fitted or top-dose-only effect; inactive = no such curve, though single readings can be large or run the other way.

Target: Cellular tumor antigen p53 (Homo sapiens) (UniProt P04637)
Sequence (P04637 whole entry, looked up): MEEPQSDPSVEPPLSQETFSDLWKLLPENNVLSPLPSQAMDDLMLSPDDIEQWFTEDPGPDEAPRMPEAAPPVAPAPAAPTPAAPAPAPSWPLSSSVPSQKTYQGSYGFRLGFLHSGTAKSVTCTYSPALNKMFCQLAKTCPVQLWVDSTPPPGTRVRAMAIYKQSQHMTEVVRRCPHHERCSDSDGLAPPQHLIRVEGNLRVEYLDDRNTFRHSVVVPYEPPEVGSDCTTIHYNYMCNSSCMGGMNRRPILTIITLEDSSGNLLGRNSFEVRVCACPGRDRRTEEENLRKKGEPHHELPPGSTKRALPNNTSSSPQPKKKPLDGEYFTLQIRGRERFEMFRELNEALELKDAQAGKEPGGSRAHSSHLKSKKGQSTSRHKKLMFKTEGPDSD
Test: Primary qHTS for small molecule compounds that upregulate eGFP-tagged delta133p53alpha (in N-terminal) cells. (AID 2060322);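 note: series mostly up to about 56 µM; 0% = DMSO vehicle and 100% = reference activator; nearly all actives have a fitted effect of over 75% in size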
Conditions: NCI-H358 eGFP-delta133p53alpha fluorescence, 24 h; activation: stronger effect = higher value
Procedure, shortened: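 NCI-H358 cells pre-induced 24 h with 10 ng/ml doxycycline to express N-terminal eGFP-delta133p53alpha, then dosed 24 h at 37C without doxycycline; fixed, Hoechst-stained, GFP intensity by laser scanning cytometry, normalized to DMSO (0%) and 57.5 uM 5-azacytidine (100%).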

SMILES	activation
CC1=C(CC(=O)O)c2cc(F)ccc2/C1=C\c1ccc(S(C)=O)cc1 (stereo not given)	19.2% and 25%
CC(=O)OCC(=O)[C@@]1(O)[C@H](OC(C)=O)C[C@H]2[C@@H]3CCC4=CC(=O)C=C[C@]4(C)[C@@]3(F)[C@@H](O)C[C@@]21C	4.18%
O=C1[C@H]2CCCC[C@H]2C(=O)N1CCCCN1CCN(c2nsc3ccccc23)CC1	10.7%
NS(=O)(=O)c1ccc(C(=O)O)cc1	-37.9%
COC(=O)c1c(Cl)c(Cl)c(C(=O)OC)c(Cl)c1Cl	-11.7%
COC(=O)c1ccc(NC(C)=O)cc1OC	-12.6%
CC[C@H](CC[C@@H](C)[C@H]1CC[C@H]2[C@@H]3CC=C4C[C@@H](O)CC[C@]4(C)[C@@H]3CC[C@]12C)C(C)C	-21.3%
Cc1cccc(C)c1OCC(=O)N[C@@H](Cc1ccccc1)[C@@H](O)C[C@H](Cc1ccccc1)NC(=O)[C@H](C(C)C)N1CCCNC1=O	-5.4% and 28.8%
O=C1c2ccccc2C(=O)c2c1ccc(O)c2O	-14.2%
CC[N+](CC)(CCNC(=O)C(=O)NCC[N+](CC)(CC)Cc1ccccc1Cl)Cc1ccccc1Cl	-9.6%
Nc1ncnc2c1ncn2[C@@H]1O[C@H](COP(=O)(O)O)[C@@H](O)[C@H]1O	5.08%
CC(C)=CCC/C(C)=C/CC/C(C)=C/C(=O)OCC(=O)[C@@]1(O)CC[C@H]2[C@@H]3CCC4=CC(=O)C=C[C@]4(C)[C@H]3[C@@H](O)C[C@@]21C	-21.8%
CCC(CN)=C(c1ccccc1)c1ccccc1	-4.18%
CCC(=O)OCC(=O)[C@@]1(OC(=O)CC)[C@@H](C)C[C@@H]2[C@H]3CCC4=CC(=O)C=C[C@]4(C)[C@@]3(F)[C@@H](O)C[C@@]21C	3.16%
CC(C)C(=O)SCCCCCCC(=O)Nc1nc(-c2ccccc2)cs1	49.2%
CC[C@H](C)[C@H](N)C(=O)O	-22%
CCOC(=O)C1=C(C)NC(C)=C(C(=O)OCC)C1c1ccccc1/C=C/C(=O)OC(C)(C)C	17.5%
C=C[C@@]1(C)CC(=O)[C@]2(O)[C@@]3(C)[C@@H](O)CCC(C)(C)[C@@H]3[C@H](O)[C@H](OC(C)=O)[C@@]2(C)O1	-2.51%

SMILES	activation
OC[C@H]1O[C@@H](n2cnc3c2NC=NC[C@@H]3O)C[C@H]1O	-21%
Cc1cc(O)c2c(O)c3c(O)cccc3cc2c1	0.837%
O=C1OCCN1/N=C/c1ccc([N+](=O)[O-])o1	-3.35%
Oc1c(I)cc(I)c2cccnc12	-5.86%
CCCCCN(CCCOC)C(=O)C(CCC(=O)O)NC(=O)c1ccc(Cl)c(Cl)c1 (stereo not given)	-18.6%
NC1CCC(Nc2nc(Nc3ccc(C(=O)N4CCCCC4)cc3)c3ncn(-c4cccc(F)c4)c3n2)CC1 (stereo not given)	-1.24%
CCC1(c2cnc[nH]2)Cc2ccccc2C1	-7.53%
C=CCNC(N)=S	-2.82%
CC1(C)OC[C@@H](COC(=O)CCc2ccc(OC[C@@H](O)CNCCNC(=O)N3CCOCC3)cc2)O1	10%
O=C1c2ccccc2C(=O)C1c1ccc(Br)cc1	-22%
COc1cc(C(=S)N2CCOCC2)cc(OC)c1OC	-16.4%
CCOC(=O)[C@H](CCc1ccccc1)N[C@@H](C)C(=O)N1CCCC1C(=O)O (stereo not given in full)	-2.61%
CC1=C(C(=O)O)N2C(=O)[C@@H](NC(=O)[C@H](N)c3ccc(O)cc3)[C@H]2SC1	0%
NS(=O)(=O)c1cc2c(cc1C(F)(F)F)NCNS2(=O)=O	6.21%
O=C1C(CCS(=O)c2ccccc2)C(=O)N(c2ccccc2)N1c1ccccc1 (stereo not given)	15.1%
NCC[C@H](O)C(=O)N[C@@H]1C[C@H](N)[C@@H](O[C@H]2O[C@H](CN)[C@@H](O)[C@H](O)[C@@H]2O)[C@H](O)[C@@H]1O[C@H]1O[C@H](CO)[C@@H](O)[C@H](N)[C@@H]1O	-2.51%
COc1ccc(OC(=O)N(CC(=O)O)Cc2ccc(OCCc3nc(-c4ccccc4)oc3C)cc2)cc1	-10.7%
